Data on 10 molecules can be found in PubChem BioAssay AID488864 (Broad Institute, 2010).

Structures are written as SMILES. Results with a measured potency or affinity are listed apart. The source made the active and inactive calls.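 The calls were made as follows: active = ATP signal reduced by compound, with fitted active dose under ten times the top valid tested dose; inactive = the rest, compounds that increase ATP levels included.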

A short description of this assay: INS-1E beta-cell viability without cytokines, dose response, cytotoxicity control for beta-cell cytokine protection project, CellTiter-Glo luminescence, dry powder (AID 488864).

Turning to `COc1ccc(S(=O)(=O)N(C)C[C@@H]2Oc3c(NC(=O)Nc4c(C)noc4C)cccc3C(=O)N([C@@H](C)CO)C[C@H]2C)cc1`, the molecule was called inactive.

In the case of `COc1ccc(S(=O)(=O)N(C)C[C@@H]2Oc3c(NC(=O)Nc4ccccc4)cccc3C(=O)N([C@@H](C)CO)C[C@H]2C)cc1`, the molecule was classed as inactive.

On to `C[C@@H]1CN([C@@H](C)CO)C(=O)c2cccc(NC(=O)Nc3cccc4ccccc34)c2O[C@H]1CN(C)C(=O)NC1CCCCC1`, for which the outcome was inactive.

For the molecule `COc1ccc(S(=O)(=O)N(C)C[C@@H]2Oc3c(NC(=O)Nc4cccc5ccccc45)cccc3C(=O)N(C(C)C)C[C@H]2C)cc1`, the molecule was called inactive.

Consider `Cc1ccc(S(=O)(=O)N(C)C[C@H]2Oc3c(NC(=O)Nc4cccc5ccccc45)cccc3C(=O)N([C@@H](C)CO)C[C@@H]2C)cc1`, for which the molecule was called inactive.

On to `C[C@@H]1CN([C@@H](C)CO)C(=O)c2cccc(NC(=O)Nc3cccc4ccccc34)c2O[C@H]1CN(C)S(=O)(=O)c1ccc(F)cc1`, for which the call was inactive.

For `C[C@@H]1CN([C@@H](C)CO)C(=O)c2cccc(NC(=O)Nc3cccc(Cl)c3Cl)c2O[C@H]1CN(C)S(=O)(=O)c1ccc2c(c1)OCCO2`, the molecule was called inactive.

For `Cc1ccc(S(=O)(=O)N(C)C[C@@H]2Oc3c(NC(=O)Nc4cccc5ccccc45)cccc3C(=O)N([C@H](C)CO)C[C@H]2C)cc1`, the molecule was called inactive.

As to `C[C@@H]1CN([C@@H](C)CO)C(=O)c2cccc(NC(=O)Nc3ccccc3)c2O[C@H]1CN(C)S(=O)(=O)c1ccc(Cl)cc1`, the call was inactive.

In the case of `N#Cc1ccc2cc(Br)c(C(F)(F)P(=O)(O)O)cc2c1`, the call was inactive.
